VDR inh – Inhibitors of the vitamin D receptor (VDR): qHTS; Vitamin D3 receptor (Homo sapiens), P11473; actives 0.93% (n = 400,000); AID 504847, 2011; VDR-SRC2-3 peptide fluorescence polarization, 2 h; Potency, µM, for inactives: max response, negative = inhibition, most hits filed as inhibitors
Target sequence (P11473 whole entry, looked up): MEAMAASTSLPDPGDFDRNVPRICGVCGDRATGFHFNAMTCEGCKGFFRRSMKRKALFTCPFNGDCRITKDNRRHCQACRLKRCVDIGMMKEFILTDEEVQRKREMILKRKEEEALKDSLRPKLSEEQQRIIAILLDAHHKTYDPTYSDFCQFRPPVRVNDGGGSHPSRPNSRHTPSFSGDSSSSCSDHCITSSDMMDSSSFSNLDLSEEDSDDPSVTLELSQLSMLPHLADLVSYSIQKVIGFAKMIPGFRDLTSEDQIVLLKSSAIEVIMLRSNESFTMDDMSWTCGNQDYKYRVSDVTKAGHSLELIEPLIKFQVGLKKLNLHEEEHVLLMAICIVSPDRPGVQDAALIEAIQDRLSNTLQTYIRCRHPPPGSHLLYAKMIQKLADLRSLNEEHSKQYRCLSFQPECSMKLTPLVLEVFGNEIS
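Two reagent solutions held at 4 deg C in the dark were dispensed, compounds pinned at 23 nl, and the mixture incubated 2 h at room temperature. Read-out: fluorescence polarization of VDR–SRC2-3 peptide binding.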
DT40 TDP1 no CPT – qHTS for Inhibitors of human tyrosyl-DNA phosphodiesterase 1 (TDP1): qHTS in cells in absence of CPT; DT40 Tdp1-/- hTDP1 cells, no CPT, ATP luminescence, 48 h; Potency, µM (highest dose often 46.2 µM), without a hit: top-dose activity change, negative = growth inhibition, actives largely listed as inhibitors; actives 15% (n = 420,000); AID 686978, 2013; also: nearly all actives have a fitted effect of over 55% in size
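Chicken DT40 Tdp1-/- cells complemented with human TDP1, screened without camptothecin (DMSO vehicle only), 400 cells/well. Compounds pin-transferred, cells incubated at 37 °C for at least 48 hr. Growth read as ATP-dependent luminescence (CellTiter-Glo, 30 min at RT).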
PLK1 PBD block – qHTS for Inhibitors of PLK1-PDB (polo-like kinase 1 - polo-box domain): Primary Screen. Serine/threonine-protein kinase PLK1 (Homo sapiens), P53350. Plk1 PBD binding of FITC phosphopeptide, fluorescence polarization. Potency, µM, without a hit: max response, negative = inhibition, actives largely listed as inhibitors. actives 2.8% (n = 360,000). AID 720504, 2013; also: series mostly up to about 57 µM; nearly all actives have a fitted effect of over 65% in size
DT40 TDP1 CPT – qHTS for Inhibitors of human tyrosyl-DNA phosphodiesterase 1 (TDP1): qHTS in cells in presence of CPT | Potency, µM (series often up to 46.2 µM), for inactives: at the top dose activity change, negative = growth inhibition, actives largely listed as inhibitors | AID 686979, 2013 | actives 12% (n = 420,000) | chicken DT40 Tdp1-/-;hTDP1 cells + 20 nM CPT, ATP luminescence, 48 h; also: nearly all actives have a fitted effect of over 55% in size
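Cell growth measured by CellTiter-Glo luminescence after a minimum 48 h, 37 C compound exposure with 20 nM CPT in Tdp1-knockout DT40 cells stably expressing hTDP1, seeded 400/well; qHTS titration format.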
TDP1 block – qHTS Assay for Inhibitors of Tyrosyl-DNA Phosphodiesterase (TDP1) | Tyrosyl-DNA phosphodiesterase 1 (Homo sapiens), Q9NUW8 | recombinant TDP1, AlphaScreen DNA substrate cleavage | Potency, µM (titrated, usually from 130 µM), inactives show at the top dose activity change, negative = inhibition, usual class: inhibitors | actives 0.28% (n = 350,000) | AID 485290, 2010; also: nearly all actives have a fitted effect of over 40% in size
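AlphaScreen read-out: signal falls as enzyme removes the 3' tyrosine-FITC from a 5'-biotinylated DNA oligo (15 nM, 5 min, RT). Enzyme was E. coli-made recombinant Tdp1 at 1 nM, exposed to compound for 15 min beforehand; beads 10 ug/ml, 10 min.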
GCN5L2 inh – qHTS Assay for Inhibitors of GCN5L2; GCN5L2 HAT assay, ThioGlo1 CoA-SH fluorescence; Potency, µM (series often up to 58.9 µM), without a hit: at the highest dose activity change, negative = inhibition, most hits filed as inhibitors; actives 0.21% (n = 390,000); AID 504327, 2011
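Fluorescence readout, Ex340nm/Em540nm: ThioGlo1 (50uM final) reacts with free CoA thiol released as 20nM GCN5L2 acetylates H3(1-25) peptide (75uM) using acetyl-CoA (70uM). Compound and enzyme sat 15 min beforehand; 20 min room-temperature reaction.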
An asterisk follows results filed as active; ? = inconclusive; · = not tested or not shown; [ ] = dose if it differs, or a comment. In the library only some 18% were active in any assay of this set; here they are far more common. Calls follow the shape of the dose curve; as a rule, active = well fitted curve in the direction sought with a large enough effect; inconclusive = small, poorly fitted or top-dose-only effect, or another doubt; inactive = no such curve, though single readings can be large; an effect the other way counts as inactive or inconclusive. % is scaled to controls: 0 for no effect and ±100 for the full control effect; potency is read from the fitted curve at half-maximal effect.

SMILES	VDR inh	DT40 TDP1 no CPT	PLK1 PBD block	DT40 TDP1 CPT	TDP1 block	GCN5L2 inh
COc1ccc(OC)c(Nc2cc(-c3ccccc3)nc(N)n2)c1	-13%	0.73µM*	-20%	0.65µM*	9%	-13%
COC(=O)[C@]12CCCCC=C1N(CCC1=CCCCC1)C(=O)[C@H](CC(=O)NCc1cccc3ccccc13)C2	·	?	-3%	?	·	·
CCCN1C[C@H](CSC)C[C@H]2c3cccc4[nH]cc(c34)C[C@@H]21	-4%	·	·	·	9%[56.1 µM]	2%[21.4 µM]
Cn1cccc1C(=O)N1CCC2(CCCN(C(c3ccccc3)c3ccccc3)C2)CC1	-21%	?	·	?	·	-3%
O=C(NCCc1cn[nH]c1)C1CCC(=O)N(CCc2cccc(F)c2)C1 (stereo not given)	?	?	3.4µM*	?	1%	1%
CC(C)NC(=O)C1(C)CCCCN1Cc1ccc(OCc2ccccc2)cc1 (stereo not given)	·	1.6µM*	-2%	2.3µM*	·	·
O=C1CCNc2cc3ccccc3cc21	?	?	21µM*	?	-7%	-6%
O=C(CC1SC(N2CCOCC2)=NC1=O)Nc1cccc(C(F)(F)F)c1 (stereo not given)	-14%	-11%	2%	2%	-2%	-3%
COCCNC(=O)C1=CC(c2ccc3c(c2)OCO3)=NS(=O)(=O)N1C	-2%	-16%	·	0%	3%	-10%
CCCN(CCC)C(=O)c1nn(C)c2c1CSc1ccc(C)cc1-2	2%	18µM*	·	?	6%	-7%
Cc1cc(C(=O)NCCN2CCOCC2)ccc1[N+](=O)[O-]	-1%	-7%	-7%	-3%	0%	-1%
Nc1ccc(Oc2ncccn2)cc1	?	23µM*	?	?	·	-8%
O=C(C1CCN(S(=O)(=O)c2cccnc2)CC1)N1CCN(c2ccccc2Cl)CC1	18%	21µM*	-7%	?	1%	·
CCS(=O)(=O)c1ccccc1C(=O)N1CCN(c2nc3ccccc3s2)CC1	8%	?	·	?	3%	-2%
O=C(O)/C=C\c1cn(-c2ccccc2)nc1-c1cc2ccccc2o1	-4%	-6%	-25%	0%	-2%	-20%
Cc1sc2ncn(CC(=O)N(C)c3ccc(C(C)C)cc3)c(=O)c2c1S(=O)(=O)N1CCC(C)CC1	-18%	23µM*	·	23µM*	0%	-5%
O=C(NCc1ccccc1)C(c1ccc(-c2ccccc2)cc1)N1CCN(CCN2CCOCC2)CC1 (stereo not given)	·	21µM*	-1%	16µM*	·	·
CC(=O)N/C(=N\c1nc(C)cc(C)n1)Nc1ccc(Cl)cc1Cl	-1%	-13%	2%	22%	·	13%
O=S(=O)(c1ccccc1)N1CCCC1c1nc2ccccc2s1 (stereo not given)	?	18µM*	-12%	?	2%	-6%
O=C(CCN1C(=O)/C(=C/c2ccccc2Cl)SC1=S)NN1CCOCC1	-1%	?	-5%	?	-2%	-5%
CCn1nc(C)c(CN2CCC(n3nccc3NC(=O)c3ccc4c(c3)OCO4)CC2)c1C	17%	13%	4%	-1%	3%	-7%
Cc1cc(C(=O)NNC(=O)c2ccc(NC(=O)CC#N)cc2)c(C)o1	-16%	-6%	-3%	10%	-1%	-6%
COc1ncc2nc(CCc3ccccc3)c(=O)n(CCC#N)c2n1	-3%	-29%	·	-2%	·	-7%
CCOC(=O)c1[nH]c(C)c(C(=O)/C=C/c2ccc(C(=O)O)cc2)c1C	-15%	-22%	-4%	9%	·	-10%
O=C(NCC1CCCO1)C(=O)N/N=C\c1ccc2c(c1)OCO2 (stereo not given)	-7%	12%	-3%	-8%	6%	-5%
SMILES	VDR inh	DT40 TDP1 no CPT	PLK1 PBD block	DT40 TDP1 CPT	TDP1 block	GCN5L2 inh
CCCCOc1ccc(C(O)(CCC)CCN2CCOCC2)cc1 (stereo not given)	-18%	16µM*	-2%	21µM*	3%	-1%
CCOc1ccccc1C(=O)Nc1nc2c(s1)CC(C)CC2 (stereo not given)	10%	21µM*	·	?	-3%	-11%
Fc1cccc(Cc2noc(CN3CCC(c4ccncc4)CC3)n2)c1	-11%	13µM*	-4%	18µM*	-4%	4%
CCc1cc(C(=O)N2CCCC(CCC(=O)NCc3cccc(OC)c3)C2)no1 (stereo not given)	23%	-19%	-1%	-3%	·	-18%
CCCOc1ccc(C2=CSC3=NCCN23)cc1[N+](=O)[O-]	?	?	30µM*	?	·	-3%
CC(=O)OC1CCC2(C)C(=CCC3C2CCC2(C)C3C[C@@H]3O[C@]32C(C)=O)C1 (stereo not given in full)	4%	3%	·	13%	11%[56.1 µM]	-14%[0.501 µM]
Fc1ccc(-c2nc3c4ccccc4ccn3c2Cc2ccsc2)cc1	·	15µM*	0%	15µM*	·	·
COC(=O)c1ccc2c(=O)n(C3CCCCC3)c(SCC#N)nc2c1	6%	23µM*	-2%	12µM*	2%	?
CCOc1ccc(C2NC(=O)NC(C)=C2[N+](=O)[O-])cc1OC (stereo not given)	-1%	1%	0%	-8%	0%	-9%
N[C@H](C(=O)O)C1C(C(=O)O)C1C(=O)O (stereo not given in full)	-3%	1%	·	2%	1%	-12%
O=C(Nc1cccc(Cl)c1)N1CCSc2ccccc21	5%	?	·	?	1%	-6%
COc1ccc(-n2c(SC)nc3sc4c(c3c2=O)CCN(C)C4)cc1	-1%	12µM*	-13%	?	·	2%
O=C(NC1CCN(Cc2ccccc2)CC1)c1ccccc1NS(=O)(=O)c1ccc(F)c(F)c1	3%	?	1%	-30%	·	·
Cc1cc(C)c(NC(=O)c2c(C)oc3c2C2=NCCN2C=N3)c(C)c1	6%	16µM*	·	16µM*	1%	4%
Nc1ncccc1OCc1cccc(C(F)(F)F)c1	-8%	6.5µM*	-12%	-18%	11%	0%

From PubChem BioAssay
